Assay results reported in PubChem BioAssay AID1159580 (chemical genetic matrix, 2015).
Several values for one entry are separate records, joined by “and”; a condition that tells them apart may be missing. Equal entries are not always repeated. Screen size: about 5,500 compounds; about 2,000 (36%) were called active. About 18% were inconclusive and are not listed. Cut-off read from the data, not from the text of the source: active = normalized growth mostly below about 0.91 (no sharp cut-off); inconclusive = no clear call, values can overlap the other calls; inactive = mostly above about 0.92. Some of the results follow.

Assay: chemical genetic growth profiling, strain panel (AID 1159580);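 note: tested at 20 µM; growth read once vehicle control cultures reached saturation at 30 °C; 1 = growth at the plate median or of vehicle wells; lower values mean less growth of the strain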
Details: S. cerevisiae deletion strains, growth OD

Measured: normalized growth

OC/C=C/c1ccc(O)c(O)c1
active: locus YGR252W, strain gcn5, stronger effect = lower value 1.24 [resistant] | locus YLR371W, strain rom2, stronger effect = lower value 0.86
inactive: locus YAL013W, strain DEP1, stronger effect = lower value 0.995 | locus YAL021C, strain ccr4, stronger effect = lower value 0.977 | locus YAL026C, strain drs2, stronger effect = lower value 1 | locus YAL030W, strain snc1, stronger effect = lower value 0.995 | locus YBL061C, strain skt5, stronger effect = lower value 0.996 | locus YBR009C, strain hhf1, stronger effect = lower value 0.994 | locus YBR021W, strain FUR4, stronger effect = lower value 1.03 | locus YBR023C, strain chs3, stronger effect = lower value 0.995 | locus YBR171W, strain sec66, stronger effect = lower value 1.01 | locus YBR229C, strain ROT2, stronger effect = lower value 1 | locus YBR231C, strain swc5, stronger effect = lower value 0.993 | locus YBR279W, strain paf1, stronger effect = lower value 0.996 | locus YCL011C, strain gbp2, stronger effect = lower value 0.994 | locus YCL016C, strain dcc1, stronger effect = lower value 0.995 | locus YCL029C, strain bik1, stronger effect = lower value 0.96 | locus YCL061C, strain MRC1, stronger effect = lower value 0.996 | locus YCL069W, strain vba3, stronger effect = lower value 0.992 | locus YCR088W, strain abp1, stronger effect = lower value 1.01 | locus YDL005C, strain med2, stronger effect = lower value 0.996 | locus YDL035C, strain GPR1, stronger effect = lower value 1.02 | locus YDL040C, strain nat1, stronger effect = lower value 0.988 | locus YDL074C, strain BRE1, stronger effect = lower value 0.945 | locus YDL101C, strain DUN1, stronger effect = lower value 0.991 | locus YDL134C, strain PPH21, stronger effect = lower value 1.05 | locus YDL185W, strain tfp1, stronger effect = lower value 0.953 | locus YDL192W, strain arf1, stronger effect = lower value 0.973 | locus YDR001C, strain nth1, stronger effect = lower value 0.994 | locus YDR069C, strain doa4, stronger effect = lower value 1.01 | locus YDR101C, strain arx1, stronger effect = lower value 0.962 | locus YDR137W, strain rgp1, stronger effect = lower value 0.968 | locus YDR159W, strain sac3, stronger effect = lower value 0.966 | locus YDR162C, strain NBP2, stronger effect = lower value 0.993 | locus YDR195W, strain ref2 0.951 | locus YDR297W, strain sur2, stronger effect = lower value 1 | locus YDR318W, strain mcm21, stronger effect = lower value 0.984 | locus YDR334W, strain swr1, stronger effect = lower value 0.991 | locus YDR335W, strain msn5, stronger effect = lower value 0.996 | locus YDR388W, stronger effect = lower value 0.98 | locus YDR392W, strain spt3, stronger effect = lower value 1.01 | locus YDR502C, strain sam2, stronger effect = lower value 0.993 | locus YEL003W, strain gim4, stronger effect = lower value 0.997 | locus YEL037C, strain rad23, stronger effect = lower value 1 | locus YEL061C, strain CIN8 (second series), stronger effect = lower value 0.991 | locus YEL061C, strain CIN8, stronger effect = lower value 0.978 | locus YER015W, strain faa2, stronger effect = lower value 1 | locus YER016W, strain bim1, stronger effect = lower value 0.992 | locus YER110C, stronger effect = lower value 0.954 | locus YER111C, strain swi4, stronger effect = lower value 1.01 | locus YER155C, strain BEM2 (second series), stronger effect = lower value 0.991 | locus YER155C, strain BEM2, stronger effect = lower value 0.987 | locus YER167W, strain BCK2, stronger effect = lower value 0.978 | locus YFR010W, strain ubp6, stronger effect = lower value 0.999 | locus YGL078C, strain dbp3, stronger effect = lower value 1.02 | locus YGL086W, strain mad1, stronger effect = lower value 0.937 | locus YGL167C, strain pmr1, stronger effect = lower value 1 | locus YGL173C, strain kem1, stronger effect = lower value 1.01 | locus YGL227W, strain vid30, stronger effect = lower value 1.01 | locus YGL240W, strain doc1, stronger effect = lower value 1.03 | locus YGL248W, strain PDE1, stronger effect = lower value 1.01 | locus YGL253W, strain hxk2, stronger effect = lower value 1.01 | locus YGR135W, strain pre9, stronger effect = lower value 1 | locus YHR013C, strain ard1, stronger effect = lower value 0.976 | locus YHR027C, strain rpn1, stronger effect = lower value 0.987 | locus YHR030C, strain SLT2, stronger effect = lower value 0.978 and 0.986 | locus YHR079C, strain IRE1 (second series), stronger effect = lower value 0.96 | locus YHR079C, strain IRE1, stronger effect = lower value 0.996 | locus YHR094C, strain hxt1, stronger effect = lower value 0.969 | locus YHR129C, strain ARP1, stronger effect = lower value 0.991 | locus YHR142W, strain chs7, stronger effect = lower value 1 | locus YHR200W, strain rpn10, stronger effect = lower value 0.966 | locus YIL066C, strain RNR3, stronger effect = lower value 0.996 | locus YIL073C, strain SPO22, stronger effect = lower value 0.912 | locus YIL125W, strain kgd1, stronger effect = lower value 0.98 | locus YIR030C, strain dcg1, stronger effect = lower value 0.969 | locus YJL092W, strain hpr5, stronger effect = lower value 0.995 | locus YJL095W, strain BCK1 (second series), stronger effect = lower value 1 | locus YJL095W, strain BCK1, stronger effect = lower value 1.02 and 0.999 | locus YJL115W, strain asf1, stronger effect = lower value 0.999 | locus YJL129C, strain trk1, stronger effect = lower value 0.994 | locus YJL134W, strain LCB3, stronger effect = lower value 0.986 | locus YJL154C, strain vps35, stronger effect = lower value 0.998 | locus YJL164C, strain tpk1, stronger effect = lower value 0.998 | locus YJL166W, strain qcr8, stronger effect = lower value 1 | locus YJL168C, strain set2, stronger effect = lower value 0.962 | locus YJL187C, strain SWE1 (second series), stronger effect = lower value 0.997 | locus YJL187C, strain SWE1, stronger effect = lower value 0.992 | locus YJR043C, strain POL32, stronger effect = lower value 1.02 | locus YJR066W, strain TOR1, stronger effect = lower value 0.946 | locus YJR075W, strain HOC1, stronger effect = lower value 0.984 | locus YKL009W, strain mrt4, stronger effect = lower value 1.01 | locus YKL068W, stronger effect = lower value 0.959 | locus YKL085W, strain MDH1 (second series), stronger effect = lower value 0.95 | locus YKL085W, strain MDH1, stronger effect = lower value 0.95 | locus YKL160W, strain elf1, stronger effect = lower value 1 | locus YKR001C, strain vps1, stronger effect = lower value 0.972 | locus YKR026C, strain gcn3, stronger effect = lower value 1 | locus YKR091W, strain srl3, stronger effect = lower value 1 | locus YLL001W, strain dnm1, stronger effect = lower value 0.989 | locus YLL026W, stronger effect = lower value 1 | locus YLL041C, strain sdh2, stronger effect = lower value 0.999 | locus YLR027C, strain aat2, stronger effect = lower value 0.988 | locus YLR039C, strain RIC1, stronger effect = lower value 0.938 | locus YLR058C, strain SHM2, stronger effect = lower value 0.996 | locus YLR102C, strain apc9, stronger effect = lower value 0.961 | locus YLR113W, strain HOG1, stronger effect = lower value 0.98 | locus YLR221C, strain rsa3, stronger effect = lower value 1 | locus YLR258W, strain gsy2, stronger effect = lower value 1.02 | locus YLR262C, strain YPT6 (second series), stronger effect = lower value 0.991 | locus YLR262C, strain YPT6, stronger effect = lower value 0.942 | locus YLR268W, strain sec22, stronger effect = lower value 0.96 | locus YLR320W, strain mms22, stronger effect = lower value 1 | locus YLR330W, strain CHS5, stronger effect = lower value 0.934 | locus YLR342W, strain FKS1 (second series), stronger effect = lower value 1.04 | locus YLR342W, strain FKS1, stronger effect = lower value 1.01 | locus YLR357W, strain rsc2, stronger effect = lower value 0.988 | locus YLR370C, strain arc18, stronger effect = lower value 0.993 | locus YLR384C, strain iki3, stronger effect = lower value 0.992 | locus YLR418C, strain cdc73, stronger effect = lower value 0.988 | locus YML016C, strain PPZ1, stronger effect = lower value 0.992 | locus YML032C, strain rad52, stronger effect = lower value 1.01 | locus YML120C, strain ndi1, stronger effect = lower value 0.992 | locus YML124C, strain tub3, stronger effect = lower value 0.96 | locus YMR058W, strain fet3, stronger effect = lower value 1.01 | locus YMR078C, strain ctf18, stronger effect = lower value 0.95 | locus YMR125W, strain sto1, stronger effect = lower value 0.995 | locus YMR129W, stronger effect = lower value 0.997 | locus YMR205C, strain PFK2, stronger effect = lower value 0.983 | locus YMR223W, strain ubp8, stronger effect = lower value 0.98 | locus YMR231W, strain pep5, stronger effect = lower value 0.979 | locus YMR263W, strain SAP30, stronger effect = lower value 0.989 | locus YMR307W, strain GAS1, stronger effect = lower value 1.09 | locus YNL067W, strain RPL9B, stronger effect = lower value 0.997 | locus YNL071W, strain lat1, stronger effect = lower value 0.993 | locus YNL128W, strain TEP1, stronger effect = lower value 0.966 | locus YNL153C, strain GIM3, stronger effect = lower value 0.999 | locus YNL183C, strain NPR1, stronger effect = lower value 0.963 | locus YNL209W, strain ssb2, stronger effect = lower value 0.991 | locus YNL233W, strain BNI4, stronger effect = lower value 0.994 | locus YNL248C, strain rpa49, stronger effect = lower value 1 | locus YNL250W, strain rad50, stronger effect = lower value 0.909 | locus YNL271C, strain bni1, stronger effect = lower value 0.963 | locus YNL298W, strain CLA4, stronger effect = lower value 0.991 | locus YNL307C, strain MCK1, stronger effect = lower value 0.953 | locus YNL322C, strain KRE1 (second series), stronger effect = lower value 1 | locus YNR049C, strain mso1, stronger effect = lower value 0.997 | locus YNR052C, strain pop2, stronger effect = lower value 0.98 | locus YOL012C, strain htz1 0.905 | locus YOL147C, strain pex11, stronger effect = lower value 0.963 | locus YOR001W, strain rrp6, stronger effect = lower value 1.01 | locus YOR061W, strain CKA2, stronger effect = lower value 0.995 | locus YOR069W, strain VPS5, stronger effect = lower value 0.986 | locus YOR070C, strain gyp1, stronger effect = lower value 0.985 | locus YOR080W, strain dia2, stronger effect = lower value 0.994 | locus YOR083W, strain WHI5, stronger effect = lower value 1 | locus YOR106W, strain vam3, stronger effect = lower value 1.01 | locus YOR136W, strain idh2, stronger effect = lower value 0.953 | locus YOR144C, strain elg1, stronger effect = lower value 0.971 | locus YOR184W, strain ser1, stronger effect = lower value 1.02 | locus YOR231W, strain MKK1, stronger effect = lower value 1 | locus YOR265W, strain rbl2, stronger effect = lower value 0.989 | locus YOR270C, strain vph1, stronger effect = lower value 0.994 | locus YOR290C, strain snf2, stronger effect = lower value 1.02 | locus YOR316C, strain cot1, stronger effect = lower value 0.957 | locus YPL051W, strain arl3, stronger effect = lower value 1.05 | locus YPL055C, strain LGE1, stronger effect = lower value 1 | locus YPL078C, strain atp4, stronger effect = lower value 0.994 | locus YPL106C, strain sse1, stronger effect = lower value 0.988 | locus YPL240C, strain hsp82, stronger effect = lower value 0.995 | locus YPL241C, strain CIN2, stronger effect = lower value 0.988 | locus YPL256C, strain CLN2, stronger effect = lower value 0.956 | locus YPR119W, strain clb2, stronger effect = lower value 0.946 | locus YPR141C, strain kar3, stronger effect = lower value 0.938 | locus YPR163C, strain tif3, stronger effect = lower value 0.973 | locus YPR167C, strain met16, stronger effect = lower value 0.967 | strain wtn01, stronger effect = lower value 0.949
